High-throughput results: PubChem, The Scripps Research Institute Molecular Screening Center
PAFAH1B2 FP inh: PAFAH1B2 enzyme inhibitors, primary screen, biochemical, fluorescence polarization, human. recombinant PAFAH1B2, FP-rhodamine activity probe. inhibition, % at 3.39 µM. 340,000 tested, 1.2% active. AID 492953, 2010;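 active = inhibition above the mean of all tested compounds plus 3 SD, cut at about 24% in these data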
Target sequence (P68402 whole entry, looked up): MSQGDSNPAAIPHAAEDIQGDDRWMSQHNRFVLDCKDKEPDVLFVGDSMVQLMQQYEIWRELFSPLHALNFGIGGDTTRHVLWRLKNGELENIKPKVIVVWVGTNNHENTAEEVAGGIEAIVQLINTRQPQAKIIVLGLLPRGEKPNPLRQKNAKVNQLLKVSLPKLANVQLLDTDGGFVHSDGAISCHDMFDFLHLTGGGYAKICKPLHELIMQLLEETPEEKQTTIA
TCR-CD3 inh: inhibitors of human TCR-CD3 interaction, primary screen, biochemical, fluorescence, TAMRA-labeled TCR probe; inhibition, % at 9.4 µM; 360,000 tested, 0.37% active; AID 651800, 2012; in the data active = inhibition above about 19%;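 note: recombinant mutant TCR 2C K166C tagged with TAMRA read by polarization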
pPAFAH inh: pPAFAH enzyme inhibitors, primary screen, biochemical, fluorescence polarization, human. 330,000 tested, 1.5% active. recombinant pPAFAH, FP-rhodamine probe fluorescence polarization. inhibition, % at 3.39 µM;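 active = inhibition above the mean inhibition across the screen plus 3 SD, cut at about 25% in these data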;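 note: inhibitors block binding of the rhodamine activity-based probe so polarization drops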
PAFAH2 inh: PAFAH2 enzyme inhibitors, primary screen, biochemical, fluorescence polarization, human | Platelet-activating factor acetylhydrolase 2, cytoplasmic (Homo sapiens), Q99487 | recombinant PAFAH2, FP-rhodamine activity probe | inhibition, % at 3.39 µM | 340,000 tested, 0.99% active;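 active = inhibition above the mean over all tested compounds plus 3 SD, cut at about 30% in these data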;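 note: inhibitors block probe labeling of enzyme so polarization drops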
PAFAH1B3 inh: PAFAH1B3 enzyme inhibitors, primary screen, biochemical, fluorescence polarization, human | Platelet-activating factor acetylhydrolase IB subunit alpha1 (Homo sapiens), Q15102 | recombinant PAFAH1B3, FP-rhodamine probe | inhibition, % at 3.39 µM | 340,000 tested, 0.28% active;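 active = inhibition above the screen-wide average of all tested compounds plus 3 SD, cut at about 25% in these data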
Target sequence (Q15102 whole entry, looked up): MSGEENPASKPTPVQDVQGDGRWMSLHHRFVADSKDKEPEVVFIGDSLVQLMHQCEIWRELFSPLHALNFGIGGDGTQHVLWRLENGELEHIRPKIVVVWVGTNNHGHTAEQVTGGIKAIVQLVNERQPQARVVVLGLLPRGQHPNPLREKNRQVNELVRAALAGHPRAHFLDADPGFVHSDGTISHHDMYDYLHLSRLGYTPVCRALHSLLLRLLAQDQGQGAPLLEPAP
Of the large screens only hits and unclear results are named; the others gave an inactive call. An excerpt weighted towards active compounds, which were near 2.7% of everything screened.

Cc1ccc(-c2c(C(=O)Nc3ccccc3C)c(C)[nH]c(=S)c2C#N)o1	pPAFAH inh 27.3 (no result: PAFAH1B2 FP inh, PAFAH2 inh, PAFAH1B3 inh)
CC1(OC(=O)c2cccs2)C(=O)C=C2C=C(c3ccsc3)OC=C2C1=O (stereo not given)	pPAFAH inh 55.6 (no result: PAFAH1B2 FP inh, TCR-CD3 inh, PAFAH2 inh, PAFAH1B3 inh)
CCN(CC)C(=O)[C@H]1C[C@H](CC(=O)NC/C=C(\C)CCC=C(C)C)C(=O)N2CCc3c([nH]c4ccc(Cl)cc34)[C@]12C	none
Cn1c(NCCN2CCOCC2)nc2c1c(=O)n(Cc1cccc(Cl)c1)c(=O)n2C	PAFAH1B2 FP inh 27.8
CCOC(=O)CSc1nnc(Cc2ccccc2)n1-c1ccc(C)cc1	pPAFAH inh 32
CCOC(=O)N1CCC(=NNC(=O)c2cc3ccccc3cc2O)CC1	pPAFAH inh 27.0
O=C(NCCc1ccc(Cl)cc1)C(=O)c1c[nH]c2ccccc12	PAFAH1B2 FP inh 28
CCN1c2ccccc2S(=O)(=O)c2ccccc21	none
N#Cc1c(-c2cccs2)cc(C2CC2)nc1SCC(N)=O	none
O=C(CCN1C(=O)/C(=C/c2ccccc2)SC1=S)Nc1ccccn1	none
CCCCc1ccc(S(=O)(=O)NC(=O)C2(C)CCN2C(=O)C/C=C/c2ccccc2)cc1 (stereo not given)	none (no result: PAFAH1B2 FP inh, pPAFAH inh, PAFAH2 inh, PAFAH1B3 inh)
CN(C)S(=O)(=O)c1ccc(NC(=O)CN2CCN(c3ccccn3)CC2)cc1	none
CCOC(=O)CN(C(=O)CSc1nnc(Cc2ccccc2)n1-c1ccc(C)cc1)c1ccccc1	none
CC1CCCCC1NC(=O)COC(=O)c1ccc2ccccc2n1 (stereo not given)	pPAFAH inh 27.0
Cc1ccc(S(=O)(=O)Nc2ccc(N3CCOCC3)cc2)cc1C	none
O=C(Nc1nnc(SCc2c(Cl)cccc2Cl)s1)C1CC(=O)N(c2ccc3c(c2)OCCO3)C1 (stereo not given)	pPAFAH inh 32
CC(NC(=O)c1cc(S(=O)(=O)N2CCOCC2)ccc1N1CCCC1)c1ccc(Cl)c(Cl)c1 (stereo not given)	pPAFAH inh 28.4
Cc1ccc(S(=O)(=O)N2CCOCC2)cc1C(=O)NCCc1ccc(Cl)cc1	PAFAH1B2 FP inh 29.6
Cc1cc(NC(=O)CCC(=O)N(c2ccccc2)C2(C(=O)NC3CCCCC3)CCCC2)no1	PAFAH1B2 FP inh 26
CC1=C(C(=O)N(C(C)C)C(C)C)CC(CC(=O)NC2CC2)C(=O)N1CCCN1CCCC1=O (stereo not given)	none (no result: PAFAH1B2 FP inh, pPAFAH inh, PAFAH2 inh, PAFAH1B3 inh)
COc1cccc(C(=O)N[C@@H](CC(C)C)C(=O)N2CCC[C@H]2C(=O)NCc2ccccc2)c1	none (no result: PAFAH1B2 FP inh, pPAFAH inh, PAFAH2 inh, PAFAH1B3 inh)
O=C(COc1ccc(S(=O)(=O)Nc2ccccc2)cc1)NCc1ccccn1	none (no result: pPAFAH inh)
CO[C@@H]1CN(C)C(=O)c2cc(NC(=O)Nc3cc(F)ccc3F)ccc2OC[C@H](C)N(C(=O)c2cnccn2)C[C@@H]1C	none (no result: PAFAH1B2 FP inh, pPAFAH inh, PAFAH2 inh, PAFAH1B3 inh)
CCN(CC)C(=O)COC(=O)c1ccc(C)c(NC(=O)c2ccco2)c1	none
CC(C)(C(=O)N1CCC1(C)C(=O)NS(=O)(=O)c1ccc(C#N)cc1)c1ccccc1 (stereo not given)	none (no result: PAFAH1B2 FP inh, pPAFAH inh, PAFAH2 inh, PAFAH1B3 inh)
Cc1ccc(NS(=O)(=O)c2cccc(C(=O)NCC3CCCO3)c2)cc1 (stereo not given)	pPAFAH inh 30.5
O=C(COC(=O)c1ccc(Cl)c(Cl)c1)NC1CCCC1	pPAFAH inh 34.2, PAFAH2 inh 57.8
CCOc1ccc(/C=N/O)cc1	none
CCOc1c2ccc(C(=O)NCc3ccc4c(c3)OCO4)cc2nn1CCOC	none
O=C(NCc1ccco1)c1ccc(Cl)c(S(=O)(=O)N2CCc3ccccc32)c1	none
O=C(NN=Cc1cc(Br)c(O)c(Br)c1)c1ccccc1NS(=O)(=O)c1cccs1	pPAFAH inh 30.7, PAFAH1B3 inh 30.2
CC(NCc1ccc(OCc2ccc(Cl)cc2)cc1)C(O)c1ccccc1 (stereo not given)	PAFAH1B2 FP inh 63.6
O=[N+]([O-])c1cc(/C=N\Nc2ccccn2)ccc1Cl	none
N#C/C(=C(/O)CCl)c1nc2c(s1)CCc1ccccc1-2	PAFAH2 inh 30
CCOc1cc(Br)cc(C(c2c(C(=O)O)[nH]c3ccccc23)c2c(C(=O)O)[nH]c3ccccc23)c1O	PAFAH1B2 FP inh 79
O=C(COc1ccc(C(=O)c2ccccc2)cc1)NCc1ccc(F)cc1	none
O=C(COc1c(Br)cc(Br)c2cccnc12)Nc1ccccc1F	pPAFAH inh 30
Cc1cccc(OCC(=O)Nc2nnc(S(=O)(=O)N3CCC(C)CC3)s2)c1	PAFAH1B2 FP inh 27.2
COc1cc(NC(=O)CSc2ncnc3sc4c(c23)CCCC4)c(C(=O)O)cc1OC	pPAFAH inh 25.8
O=C(CCN1C(=O)/C(=C/c2ccccc2F)SC1=S)N[C@@H](CO)Cc1ccccc1	PAFAH1B2 FP inh 38
COc1ccc(NS(=O)(=O)c2cccc(C(=O)N3CCCC(C)C3)c2)cc1 (stereo not given)	pPAFAH inh 24.6
NS(=O)(=O)c1ccc(NC2=CC(=O)C(=O)c3ccccc32)cc1	none
CCC(=O)Nc1cccc(-c2nc3ncccc3o2)c1C	none
O=C(OCC(=O)N1CCOCC1)c1ccccc1SCC(=O)N1CCCC1	none
CC(C)NC(=O)N(C)C[C@H]1Oc2c(NC(=O)C3CCCCC3)cccc2C(=O)N([C@H](C)CO)C[C@@H]1C	none
O=C(COc1cccnc1[N+](=O)[O-])NCc1ccco1	none
Cc1cccc(N2CCN(C(=O)c3cc4n(n3)C(C(F)(F)F)CC(c3ccco3)N4)CC2)c1C (stereo not given)	pPAFAH inh 34
CCOC(=O)c1c(OCC)[nH]c2c1cc(O)c1ccccc12	pPAFAH inh 27
CCOc1cc(/C=N/Nc2nc(-c3cccs3)c(NC(C)=O)s2)ccc1O	pPAFAH inh 24.9
CC(=O)Nc1ccc(-c2ccnc3c2CC(C)(C(=O)NCCc2ccccc2)O3)cc1 (stereo not given)	none (no result: PAFAH1B2 FP inh, pPAFAH inh, PAFAH2 inh, PAFAH1B3 inh)
CC(Oc1ccc(Cl)cc1)C(=O)NNC(=S)NC(=O)c1ccco1 (stereo not given)	PAFAH1B2 FP inh 26
CS(=O)(=O)Nc1cccc(-c2ccc3nncn3c2)c1	none (no result: PAFAH1B2 FP inh, pPAFAH inh, PAFAH2 inh, PAFAH1B3 inh)
O=S(=O)(Nc1cccnc1)c1ccc(Br)c2ccccc12	PAFAH1B2 FP inh 26
COc1ccccc1NC(=O)COC(=O)Cn1cnc2c1c(=O)n(C)c(=O)n2C	none
Cn1nc(C(=O)OCC(=O)Nc2ccccc2OC(F)F)c2ccccc2c1=O	none
NC(=O)c1ccc(N=C2C(=O)Nc3ccc([N+](=O)[O-])cc32)cc1	PAFAH1B3 inh 56.3
Cc1cccc(-n2nc3c(c2NC(=O)c2ccco2)CSC3)c1C	pPAFAH inh 30.9
Cc1sc2nc(CSCC(=O)N(C)c3ccccc3)[nH]c(=O)c2c1C	none
N#CCC(=O)NN=C1CCCCCCCCCCC1	PAFAH1B2 FP inh 26
CC1CCN(C(=O)COC(=O)c2ccc([N+](=O)[O-])o2)CC1	pPAFAH inh 28
